# Data from PubChem BioAssay AID1159580 (chemical genetic matrix, 2015).
# About 2,000 (36%) of roughly 5,500 compounds were called active. Not shown: some 18% with an inconclusive outcome. The list shows a part of the results. Unmarked numbers belong to inactive results. Cut-off read from the data, not from the text of the source: active = normalized growth mostly below about 0.91 (no sharp cut-off); inconclusive = no clear call, values can overlap the other calls; inactive = mostly above about 0.92.
# Experiment: chemical genetic growth profiling, strain panel (AID 1159580);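 note: tested at 20 µM; growth read once vehicle control cultures reached saturation at 30 °C; 1 = growth at the plate median or of vehicle wells; lower values mean less growth of the strain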
# Settings: growth OD
smiles,measurement,setting,value
NC(=O)c1cc([N+](=O)[O-])cc([N+](=O)[O-])c1,normalized growth,"S. cerevisiae deletion strains, locus YJR075W, strain HOC1, stronger effect = lower value",1
same,normalized growth,"S. cerevisiae deletion strains, locus YKL009W, strain mrt4, stronger effect = lower value",0.985
same,normalized growth,"S. cerevisiae deletion strains, locus YKL068W, stronger effect = lower value",1
same,normalized growth,"S. cerevisiae deletion strains, locus YKL085W, strain MDH1 (second series), stronger effect = lower value",0.999
same,normalized growth,"S. cerevisiae deletion strains, locus YKL085W, strain MDH1, stronger effect = lower value",0.999
same,normalized growth,"S. cerevisiae deletion strains, locus YKL160W, strain elf1, stronger effect = lower value",1.01
same,normalized growth,"S. cerevisiae deletion strains, locus YKL190W, strain CNB1, stronger effect = lower value",1.01
same,normalized growth,"S. cerevisiae deletion strains, locus YKR001C, strain vps1, stronger effect = lower value",0.997
same,normalized growth,"S. cerevisiae deletion strains, locus YKR026C, strain gcn3, stronger effect = lower value",1.02
same,normalized growth,"S. cerevisiae deletion strains, locus YKR091W, strain srl3, stronger effect = lower value",1.02
same,normalized growth,"S. cerevisiae deletion strains, locus YLL001W, strain dnm1, stronger effect = lower value",1.06
same,normalized growth,"S. cerevisiae deletion strains, locus YLL026W, stronger effect = lower value",1.01
same,normalized growth,"S. cerevisiae deletion strains, locus YLL041C, strain sdh2, stronger effect = lower value",1
same,normalized growth,"S. cerevisiae deletion strains, locus YLR027C, strain aat2, stronger effect = lower value",0.989
same,normalized growth,"S. cerevisiae deletion strains, locus YLR039C, strain RIC1, stronger effect = lower value",1.24
same,normalized growth,"S. cerevisiae deletion strains, locus YLR058C, strain SHM2, stronger effect = lower value",1.01
same,normalized growth,"S. cerevisiae deletion strains, locus YLR102C, strain apc9, stronger effect = lower value",1
same,normalized growth,"S. cerevisiae deletion strains, locus YLR113W, strain HOG1, stronger effect = lower value",0.988
same,normalized growth,"S. cerevisiae deletion strains, locus YLR221C, strain rsa3, stronger effect = lower value",1.02
same,normalized growth,"S. cerevisiae deletion strains, locus YLR258W, strain gsy2, stronger effect = lower value",1
same,normalized growth,"S. cerevisiae deletion strains, locus YLR262C, strain YPT6 (second series), stronger effect = lower value",1.11
same,normalized growth,"S. cerevisiae deletion strains, locus YLR262C, strain YPT6, stronger effect = lower value",1.2
same,normalized growth,"S. cerevisiae deletion strains, locus YLR268W, strain sec22, stronger effect = lower value",0.963
same,normalized growth,"S. cerevisiae deletion strains, locus YLR320W, strain mms22, stronger effect = lower value",1.01
same,normalized growth,"S. cerevisiae deletion strains, locus YLR330W, strain CHS5, stronger effect = lower value",1.02
same,normalized growth,"S. cerevisiae deletion strains, locus YLR342W, strain FKS1 (second series), stronger effect = lower value",1.02
same,normalized growth,"S. cerevisiae deletion strains, locus YLR342W, strain FKS1, stronger effect = lower value",1.02
same,normalized growth,"S. cerevisiae deletion strains, locus YLR357W, strain rsc2, stronger effect = lower value",1
same,normalized growth,"S. cerevisiae deletion strains, locus YLR370C, strain arc18, stronger effect = lower value",1.02
same,normalized growth,"S. cerevisiae deletion strains, locus YLR371W, strain rom2, stronger effect = lower value",0.998
same,normalized growth,"S. cerevisiae deletion strains, locus YLR384C, strain iki3, stronger effect = lower value",1.02
same,normalized growth,"S. cerevisiae deletion strains, locus YLR418C, strain cdc73, stronger effect = lower value",0.861
same,normalized growth,"S. cerevisiae deletion strains, locus YML016C, strain PPZ1, stronger effect = lower value",1.03
same,normalized growth,"S. cerevisiae deletion strains, locus YML032C, strain rad52, stronger effect = lower value",0.974
same,normalized growth,"S. cerevisiae deletion strains, locus YML120C, strain ndi1, stronger effect = lower value",1.02
same,normalized growth,"S. cerevisiae deletion strains, locus YML124C, strain tub3, stronger effect = lower value",0.998
same,normalized growth,"S. cerevisiae deletion strains, locus YMR058W, strain fet3, stronger effect = lower value",0.955
same,normalized growth,"S. cerevisiae deletion strains, locus YMR078C, strain ctf18, stronger effect = lower value",0.999
same,normalized growth,"S. cerevisiae deletion strains, locus YMR125W, strain sto1, stronger effect = lower value",1.01
same,normalized growth,"S. cerevisiae deletion strains, locus YMR129W, stronger effect = lower value",1.02
same,normalized growth,"S. cerevisiae deletion strains, locus YMR205C, strain PFK2, stronger effect = lower value",1.04
same,normalized growth,"S. cerevisiae deletion strains, locus YMR223W, strain ubp8, stronger effect = lower value",0.979
same,normalized growth,"S. cerevisiae deletion strains, locus YMR231W, strain pep5, stronger effect = lower value",1.01
same,normalized growth,"S. cerevisiae deletion strains, locus YMR307W, strain GAS1, stronger effect = lower value",0.972
same,normalized growth,"S. cerevisiae deletion strains, locus YNL067W, strain RPL9B, stronger effect = lower value",0.999
same,normalized growth,"S. cerevisiae deletion strains, locus YNL071W, strain lat1, stronger effect = lower value",0.998
same,normalized growth,"S. cerevisiae deletion strains, locus YNL128W, strain TEP1, stronger effect = lower value",0.982
same,normalized growth,"S. cerevisiae deletion strains, locus YNL183C, strain NPR1, stronger effect = lower value",0.935
same,normalized growth,"S. cerevisiae deletion strains, locus YNL209W, strain ssb2, stronger effect = lower value",1.01
same,normalized growth,"S. cerevisiae deletion strains, locus YNL233W, strain BNI4, stronger effect = lower value",1.01
same,normalized growth,"S. cerevisiae deletion strains, locus YNL248C, strain rpa49, stronger effect = lower value",0.879 (active)
same,normalized growth,"S. cerevisiae deletion strains, locus YNL250W, strain rad50, stronger effect = lower value",1.01
same,normalized growth,"S. cerevisiae deletion strains, locus YNL271C, strain bni1, stronger effect = lower value",0.974
same,normalized growth,"S. cerevisiae deletion strains, locus YNL298W, strain CLA4, stronger effect = lower value",0.983
same,normalized growth,"S. cerevisiae deletion strains, locus YNL307C, strain MCK1, stronger effect = lower value",0.979
same,normalized growth,"S. cerevisiae deletion strains, locus YNL322C, strain KRE1 (second series), stronger effect = lower value",1.04
same,normalized growth,"S. cerevisiae deletion strains, locus YNL322C, strain KRE1, stronger effect = lower value",1.02
same,normalized growth,"S. cerevisiae deletion strains, locus YNR049C, strain mso1, stronger effect = lower value",1.01
same,normalized growth,"S. cerevisiae deletion strains, locus YNR052C, strain pop2, stronger effect = lower value",0.985
same,normalized growth,"S. cerevisiae deletion strains, locus YOL006C, strain TOP1, stronger effect = lower value",0.927
same,normalized growth,"S. cerevisiae deletion strains, locus YOL012C, strain htz1",0.763
same,normalized growth,"S. cerevisiae deletion strains, locus YOL147C, strain pex11, stronger effect = lower value",0.998
same,normalized growth,"S. cerevisiae deletion strains, locus YOR001W, strain rrp6, stronger effect = lower value",0.984
same,normalized growth,"S. cerevisiae deletion strains, locus YOR061W, strain CKA2, stronger effect = lower value",1.01
same,normalized growth,"S. cerevisiae deletion strains, locus YOR069W, strain VPS5, stronger effect = lower value",1.01
same,normalized growth,"S. cerevisiae deletion strains, locus YOR070C, strain gyp1, stronger effect = lower value",1
same,normalized growth,"S. cerevisiae deletion strains, locus YOR080W, strain dia2, stronger effect = lower value",1.02
same,normalized growth,"S. cerevisiae deletion strains, locus YOR083W, strain WHI5, stronger effect = lower value",1.02
same,normalized growth,"S. cerevisiae deletion strains, locus YOR106W, strain vam3, stronger effect = lower value",1
same,normalized growth,"S. cerevisiae deletion strains, locus YOR136W, strain idh2, stronger effect = lower value",0.993
same,normalized growth,"S. cerevisiae deletion strains, locus YOR144C, strain elg1, stronger effect = lower value",0.998
same,normalized growth,"S. cerevisiae deletion strains, locus YOR184W, strain ser1, stronger effect = lower value",0.976
same,normalized growth,"S. cerevisiae deletion strains, locus YOR231W, strain MKK1, stronger effect = lower value",0.963
same,normalized growth,"S. cerevisiae deletion strains, locus YOR265W, strain rbl2, stronger effect = lower value",1
same,normalized growth,"S. cerevisiae deletion strains, locus YOR270C, strain vph1, stronger effect = lower value",1.02
same,normalized growth,"S. cerevisiae deletion strains, locus YOR290C, strain snf2, stronger effect = lower value",1.01
same,normalized growth,"S. cerevisiae deletion strains, locus YOR316C, strain cot1, stronger effect = lower value",0.995
same,normalized growth,"S. cerevisiae deletion strains, locus YPL051W, strain arl3, stronger effect = lower value",0.97
same,normalized growth,"S. cerevisiae deletion strains, locus YPL055C, strain LGE1, stronger effect = lower value",0.96
same,normalized growth,"S. cerevisiae deletion strains, locus YPL078C, strain atp4, stronger effect = lower value",1.01
same,normalized growth,"S. cerevisiae deletion strains, locus YPL106C, strain sse1, stronger effect = lower value",1.02
same,normalized growth,"S. cerevisiae deletion strains, locus YPL240C, strain hsp82, stronger effect = lower value",1.01
same,normalized growth,"S. cerevisiae deletion strains, locus YPL241C, strain CIN2, stronger effect = lower value",1.03
same,normalized growth,"S. cerevisiae deletion strains, locus YPL256C, strain CLN2, stronger effect = lower value",0.965
same,normalized growth,"S. cerevisiae deletion strains, locus YPR119W, strain clb2, stronger effect = lower value",1
same,normalized growth,"S. cerevisiae deletion strains, locus YPR141C, strain kar3, stronger effect = lower value",1
same,normalized growth,"S. cerevisiae deletion strains, locus YPR163C, strain tif3, stronger effect = lower value",0.995
same,normalized growth,"S. cerevisiae deletion strains, locus YPR167C, strain met16, stronger effect = lower value",0.992
same,normalized growth,"S. cerevisiae deletion strains, strain wtn01, stronger effect = lower value",0.98
same,normalized growth,"S. cerevisiae strains, strain wild type, stronger effect = lower value",1.01
